Screening results as filed in PubChem.
Shown are actives, neighbours in structure and some others; about 4% of the full set was active somewhere.
TROY signal inh – inhibitors of TROY-dependent NF-kB signaling; AID 1347056; Q293 LMP1-TROYcd NF-kB luciferase reporter, 4 h; actives 0.98% (n = 360,000); inhibition, % at 10 µM;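 active = compounds whose plate-normalised and pattern-corrected inhibition of the luciferase reporter signal at the single screening dose is 50% or more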
LMP1 NFkB inh – reduces LMP1-driven NF-kappaB luciferase signal; LMP1-induced NF-kappaB luciferase reporter cells, luminescence; inhibition, % at 12.5 µM; actives 0.69% (n = 350,000); AID 504558; in the data active = inhibition above about 41%
HIF-2a block – blocks HIF-2a reporter activity. inhibition, % at 18.8 µM. actives 0.72% (n = 360,000). 786-0 RCC cells HIF-2a reporter, luciferase luminescence, overnight;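 active = inhibition of the luminescence signal of 40% or more relative to plate controls, in a single-dose primary screen at 18.75 µM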
Peg3 promoter – reduces Peg3 promoter-driven luciferase expression in HeLa | AID 588405 | HeLa PEG-Prom luciferase reporter, luminescence, overnight | inhibition, % at 20 µM | actives 1.7% (n = 360,000);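 active = inhibition of at least 50% at 20 µM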
TWEAK-Fn14 inh – TWEAK-Fn14 signaling inhibition. TWEAK-stimulated Fn14 reporter cells, luciferase luminescence, 8 h. inhibition, % at 10 µM. actives 2% (n = 360,000). AID 1159606; in the data active = inhibition above about 50%
MITF TRPM1 inh – inhibitors of MITF-driven TRPM1 promoter in melanoma cells; actives 0.83% (n = 330,000); SK-MEL-5 TRPM1 promoter luciferase, 24 h; inhibition, % at 12.5 µM;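 active = mean inhibition across replicates of 60% or more, whatever share of single replicates reaches that level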
Of the large screens only hits and unclear results are named; the others gave an inactive call; ! = not confirmed by another sample.

N/C(=N\OC(=O)c1ccc(Cl)c([N+](=O)[O-])c1)c1ccccn1	none
CCN(CC)Cc1cc(Nc2ccnc3cc(Cl)ccc23)ccc1O	LMP1 NFkB inh 57.1!
CC1OC(CC(=O)O)CC2=C1C(=O)c1c(O)cccc1C2=O (stereo not drawn)	TROY signal inh 63.9, LMP1 NFkB inh 88.1, HIF-2a block 87.4, Peg3 promoter 100.1, TWEAK-Fn14 inh 105.7, MITF TRPM1 inh 113.0
Cc1cc(C)n(-c2ccc(C(=O)N3CCc4ccccc43)cc2)n1	TWEAK-Fn14 inh 88
COc1cccc(/C=C2\SC(=S)N(CCC(=O)NC3C=CS(=O)(=O)C3)C2=O)c1 (stereo not drawn)	none
NC(Cc1ccc(Cl)cc1)c1csc(NC(=O)NCCc2ccccc2)n1 (stereo not drawn)	Peg3 promoter 95.6 (no result: LMP1 NFkB inh, MITF TRPM1 inh)
COCCCNc1ccn2nc(-c3cccc(Cl)c3)cc2n1	none (no result: LMP1 NFkB inh, MITF TRPM1 inh)
CCOc1cc(/C=C(\C#N)C(=O)Nc2cccc(C(=O)O)c2)cc(Br)c1OC(=O)c1ccc(OC)cc1	TROY signal inh 62.4
O=C(CNC(=O)OCc1ccccc1)NCC(=O)NC(Cc1c[nH]c2ccccc12)C(=O)O (stereo not drawn)	TROY signal inh 50.9 (no result: LMP1 NFkB inh, MITF TRPM1 inh)
OCC[C@H]1C[C@@H](O)[C@H](O)[C@@]2(CCc3ccccc3O2)O1	none
O=C(COC(=O)c1ccc([N+](=O)[O-])o1)Nc1cccc(S(=O)(=O)N2CCCCC2)c1	none
CCOC(=O)CC1CCCCN1C(=O)c1cc(COc2cccc3cnccc23)on1 (stereo not drawn)	TWEAK-Fn14 inh 62
CCN1/C(=C/c2ccc3cc(C)ccc3[n+]2C)Sc2ccc3sccc3c21	HIF-2a block 42.4, Peg3 promoter 110.6, MITF TRPM1 inh 77.3
COc1ccc(N(CC(=O)N2CCN(c3cccc(C)c3C)CC2)S(=O)(=O)c2c(C)noc2C)cc1	none
CCc1nc(Nc2ccc(OC)cc2OC)c2oc3ccccc3c2n1	none
COc1ccc(CNCC(O)(c2ccc(Cl)cc2)c2ccc(Cl)cc2)cc1	none
CCCCN(Cc1cc2cc(OC)ccc2[nH]c1=O)S(=O)(=O)c1ccc(C)cc1	TWEAK-Fn14 inh 52
O=C(CN1CCN(C(=O)CCC(=O)N2CCC(c3ccccc3)=N2)CC1)Nc1ccc(F)cc1	none
Cc1onc(-c2ccccc2Cl)c1C(=O)Nc1ccc(-c2cn3cccnc3n2)cc1	Peg3 promoter 94.2
CN(C)c1ccc(/C=N/NC(=O)c2ccc(-n3cnnn3)cc2)cc1	none
Cc1ccc(NC(=O)c2cc([N+](=O)[O-])ccc2N2CCOCC2)cc1S(=O)(=O)N1CCOCC1	none
Cn1nnnc1SCc1nc2scc(-c3ccc(Cl)cc3)c2c(=O)[nH]1	none
CCN(CC)CCNC(=O)CCc1c(C)nc2c(c(C)nn2-c2ccc(C)cc2)c1C	Peg3 promoter 73.2
O=C(Nc1ccc(-c2nc3ccccc3s2)cc1)c1cc(-n2cnnc2)ccc1Cl	TROY signal inh 53, TWEAK-Fn14 inh 95
O=C(CN(c1ccc(Br)cc1)S(=O)(=O)c1ccc(Cl)c([N+](=O)[O-])c1)NCCc1ccccc1	Peg3 promoter 65
CN1OC[C@@H]2CN(C(=S)NCCc3ccccc3)[C@H](c3ccc(N4CCCCC4)cc3)C[C@@H]21	none (no result: LMP1 NFkB inh, MITF TRPM1 inh)
COc1ccc(S(=O)(=O)N(C)CC(=O)Nc2ccccc2C(F)(F)F)cc1OC	TWEAK-Fn14 inh 74.0 (no result: TROY signal inh)
N#Cc1ccc(-c2nc3c4ccccc4ccn3c2Cc2cccc(Cl)c2)cc1	none (no result: LMP1 NFkB inh, MITF TRPM1 inh)
Cc1ccc(NC(=O)COC(=O)c2c(-c3ccccc3)noc2C)cc1	none
CCN1/C(=C/c2ccc3ccccc3[n+]2CC)C=Cc2ccccc21	TROY signal inh 52.1, LMP1 NFkB inh 52.6, HIF-2a block 66.2, Peg3 promoter 86.5, TWEAK-Fn14 inh 55.5, MITF TRPM1 inh 101.6
COc1ccc(-n2c(SCC(=O)Nc3cc(C)on3)nc3c(c2=O)SCC3)cc1	LMP1 NFkB inh 82.6
CCCCCCCCCCCCCCCC[n+]1cccc2ccccc21	TROY signal inh 53.7, HIF-2a block 93.8, Peg3 promoter 104.1, TWEAK-Fn14 inh 72.1, MITF TRPM1 inh 103.2
O=[N+]([O-])c1cc(Cl)ccc1Sc1cccc2cccnc12	none
COc1ccc(S(=O)(=O)N(C(C)=O)c2ccc(OC(C)=O)c3ccccc23)cc1[N+](=O)[O-]	MITF TRPM1 inh 71.5
Oc1ccccc1N1CCN(c2ncnc3scc(-c4ccccc4)c23)CC1	Peg3 promoter 59.2, TWEAK-Fn14 inh 55.9
COc1ccc(NC(=O)Cn2c(=O)cnc3ccccc32)cc1S(=O)(=O)N1CCCCC1	none
N[C@@H](Cc1ccccc1)C(=O)N1CCC(C(=O)NCC(=O)NCC(=O)O)CC1	none
CCOC(=O)C1(Cc2ccccc2)CCCCCC1=O (stereo not drawn)	none
CCOC(=O)C(CCCOc1ccccc1)C(=O)OCC	TWEAK-Fn14 inh 63 (no result: TROY signal inh)
CC1Cc2ccccc2N1C(=O)CCn1cccn1 (stereo not drawn)	none
O=C(/C=C\c1ccc2c(c1)OCO2)CC1(O)C(=O)Nc2ccccc21 (stereo not drawn)	none
CCCCSc1nc(CCC)cc(=O)[nH]1	TWEAK-Fn14 inh 92
COc1cc(/C=C2\CC/C(=C\c3cc(OC)c(OC)c(OC)c3)C2=O)cc(OC)c1OC	none
CCOc1cc(/C=C(\C#N)C(=O)Nc2cccc(C(=O)O)c2)ccc1OCc1ccccc1Cl	none
COCCC(=O)N1CCC(Oc2ccc(C(=O)NC3CCCCC3)cc2)CC1	none
COc1cc(-c2cnc3c(NC=O)cc(-c4ccsc4)cn23)cc(OC)c1OC	Peg3 promoter 76 (no result: LMP1 NFkB inh, MITF TRPM1 inh)
Cc1ccsc1/C=N/N1CCN(Cc2ccccc2)CC1	none
CC(=O)Cc1nsc(NC(=O)c2ccc(COc3ccccc3C)o2)n1	none
COc1ccc2c(c1)/C(=C/c1cc(OC)c(OC)c(OC)c1)C(=O)N2	TWEAK-Fn14 inh 57
CCCc1nnc(NC(=O)CNc2ccc(F)cc2)s1	TWEAK-Fn14 inh 81 (no result: TROY signal inh)
O=C(NCCC1CCCCN1S(=O)(=O)c1ccccc1)C(=O)Nc1ccc(F)cc1F (stereo not drawn)	none
O=c1c(O)c(-c2ccc(O)c(O)c2)oc2cc(O)ccc12	TWEAK-Fn14 inh 55.5
COc1ccccc1N1C(=O)c2ccccc2NC1c1ccncc1 (stereo not drawn)	none
O=C1NC[C@@H](CCCCN2CCN(CCC3CCCCC3)C(=O)C2=O)N(CC2CCCCC2)C1=O	none (no result: LMP1 NFkB inh, Peg3 promoter, MITF TRPM1 inh)
O=C1C=C(NCc2ccc(Cl)c(Cl)c2)CC1	none
COc1ccc(-c2ccn(-c3cccc(F)n3)n2)cc1	TWEAK-Fn14 inh 56.2
CSC1=C(C#N)C(=O)NC(c2ccccc2O)S1 (stereo not drawn)	none
O=C(Nc1nc(-c2ccccn2)cs1)c1ccc([N+](=O)[O-])o1	MITF TRPM1 inh 61
Cn1ccnc1SCC(=O)NC12CC3CC(CC(C3)C1)C2	none
CCc1ccc(S(=O)(=O)/N=C2\C=C(Nc3ccc(O)cc3)C(=O)c3ccccc32)cc1	TROY signal inh 74, LMP1 NFkB inh 90, HIF-2a block 69, Peg3 promoter 104, TWEAK-Fn14 inh 94, MITF TRPM1 inh 100
